Records with an inconclusive call do not appear. Active and inactive are the calls of the source. The call rests on the fitted dose curve; in most records, active means well fitted cell-killing curve with a large enough effect; inconclusive means small, poorly fitted or top-dose-only effect, or effect the other way; inactive means flat fitted curve, though single readings scatter.
Key:
Assay in all cases: Primary qHTS to identify gynecologic anti-cancer compounds using libraries of approved drugs and bioactive compounds (AID 1345084); further: nearly all actives have a fitted effect of over 55% in size
C33A = details: Gynecologic cancer cell panel viability, ATPlite luminescence, 48 h; series mostly up to 57.5 µM
Method in brief: (§1)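 48 h compound exposure at 37 C, 5% CO2; five-point qHTS. ATPlite luminescence readout of cell ATP.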

CAOV3 = details: Gynecologic cancer cell panel viability, ATPlite luminescence, 48 h; series mostly up to 57.5 µM
Method in brief: as §1

CASKI = details: Gynecologic cancer cell panel viability, ATPlite luminescence, 48 h; series mostly up to 57.5 µM
Method in brief: as §1

Es-2 = details: Gynecologic cancer cell panel viability, ATPlite luminescence, 48 h; series mostly up to 57.5 µM
Method in brief: as §1

HeLa = details: Gynecologic cancer cell panel viability, ATPlite luminescence, 48 h; series mostly up to 57.5 µM
Method in brief: as §1

Hek293T = details: Gynecologic cancer cell panel viability, ATPlite luminescence, 48 h, control line for the selectivity index; series mostly up to 57.5 µM
Method in brief: as §1

JEG-3 = details: Gynecologic cancer cell panel viability, ATPlite luminescence, 48 h; series mostly up to 57.5 µM
Method in brief: as §1

OV90 = details: Gynecologic cancer cell panel viability, ATPlite luminescence, 48 h; series mostly up to 57.5 µM
Method in brief: as §1

PA-1 = details: Gynecologic cancer cell panel viability, ATPlite luminescence, 48 h; series mostly up to 57.5 µM
Method in brief: as §1

SKOV3 = details: Gynecologic cancer cell panel viability, ATPlite luminescence, 48 h; series mostly up to 57.5 µM
Method in brief: as §1

Tov-21-G = details: Gynecologic cancer cell panel viability, ATPlite luminescence, 48 h; series mostly up to 57.5 µM
Method in brief: as §1

Tov112D = details: Gynecologic cancer cell panel viability, ATPlite luminescence, 48 h; series mostly up to 57.5 µM
Method in brief: as §1

Measured: Potency

CC(C)(C)NC(=O)[C@H]1CC[C@H]2[C@@H]3CC[C@H]4NC(=O)CC[C@]4(C)[C@H]3CC[C@]12C
inactive: all assays above

O=C(C(Cc1cccc(C(F)(F)F)c1)NS(=O)(=O)c1cc(F)c2c(c1)CCNC2)N1CCCC1 (stereo not given)
inactive: all assays above

O=C(Nc1cnc(Cl)nc1)c1ccc(F)c(F)c1
inactive: all assays above

C/C(=C\CO[C@@H]1O[C@H](CO[C@H]2OC[C@](O)(CO)[C@H]2O)[C@@H](O)[C@H](O)[C@H]1O)C(C)(C)O
inactive: all assays above

Cn1cc(-c2ccc(F)c(C(F)(F)F)c2)nc1C1CCN(c2ncnc3[nH]ncc23)CC1
inactive: all assays above

CC[N+]1(C/C2=C/CCCCCC2)CCC(NC(=O)C2c3cc(Cl)ccc3Oc3ccc(Cl)cc32)CC1 (stereo not given)
inactive: all assays above

COc1c(C(O)CC(C)C)ccc2c1C(=O)OCc1cc(C)cc(O)c1O2 (stereo not given)
inactive: all assays above

COc1ccc(-n2c(SCCCN3C(=O)c4cccc5cccc(c45)C3=O)nnc2-c2ccncc2)cc1
inactive: all assays above

CC[C@H](C)/C=C(C)/C=C/C1=CC2=C(Cl)C(=O)[C@](C)(O)[C@H](OC(C)=O)[C@H]2CO1
inactive: all assays above

C=C1C(=O)OC2/C=C(\CO)CC/C=C(\C=O)C(O)C(OC(=O)C(C)CC)C12 (stereo not given)
inactive: all assays above

CC(C)=CCC[C@](C)(O[C@@H]1O[C@H](CO[C@@H]2OC[C@@H](O)[C@H](O)[C@H]2O)[C@@H](O)[C@H](O)[C@H]1O)[C@H]1CC[C@]2(C)[C@@H]1[C@H](O)C[C@@H]1[C@@]3(C)CC[C@H](O[C@@H]4O[C@H](CO)[C@@H](O)[C@H](O)[C@H]4O)C(C)(C)[C@@H]3CC[C@]12C
inactive: all assays above

COc1cc(OC)c(NC(=O)c2ccc(Cc3cc4c(cc3C)C(C)(C)CCC4(C)C)o2)c(OC)c1
inactive: all assays above

COc1ccc(-c2cnc3c(-c4cccc5ncccc45)cnn3c2)cc1
inactive: all assays above

O=C(Nc1ccccc1Br)NC1CCN(c2ccc(C(F)(F)F)cn2)C1 (stereo not given)
inactive: all assays above

Cc1cccc(-c2[nH]ncc2-c2ccc(F)c(-c3cnn(CCO)c3)c2)n1
inactive: all assays above
